Laboratory results taken from PubChem BioAssay AID1159580 (chemical genetic matrix, 2015).
About 2,000 (36%) of roughly 5,500 compounds were called active. Inconclusive results (about 18%) are left out. Cut-off read from the data, not from the text of the source: active = normalized growth mostly below about 0.91 (no sharp cut-off); inconclusive = no clear call, values can overlap the other calls; inactive = mostly above about 0.92. This is one part of the list.

Test: chemical genetic growth profiling, strain panel (AID 1159580);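 note: tested at 20 µM; growth read once vehicle control cultures reached saturation at 30 °C; 1 = growth at the plate median or of vehicle wells; lower values mean less growth of the strain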
Conditions: S. cerevisiae deletion strains, growth OD

Measured: normalized growth

CCOC(=O)Nc1nc2ccccc2[nH]1
inactive: locus YAL021C, strain ccr4, stronger effect = lower value 0.936 | locus YAL026C, strain drs2, stronger effect = lower value 0.977 | locus YAL030W, strain snc1, stronger effect = lower value 0.96 | locus YBL061C, strain skt5, stronger effect = lower value 0.982 | locus YBR009C, strain hhf1, stronger effect = lower value 0.967 | locus YBR023C, strain chs3, stronger effect = lower value 0.995 | locus YBR171W, strain sec66, stronger effect = lower value 0.965 | locus YBR231C, strain swc5, stronger effect = lower value 0.988 | locus YBR279W, strain paf1, stronger effect = lower value 0.991 | locus YCL011C, strain gbp2, stronger effect = lower value 0.979 | locus YCL016C, strain dcc1, stronger effect = lower value 0.995 | locus YCL061C, strain MRC1, stronger effect = lower value 0.992 | locus YCL069W, strain vba3, stronger effect = lower value 0.992 | locus YCR088W, strain abp1, stronger effect = lower value 0.99 | locus YDL005C, strain med2, stronger effect = lower value 0.994 | locus YDL040C, strain nat1, stronger effect = lower value 0.994 | locus YDR001C, strain nth1, stronger effect = lower value 0.97 | locus YDR069C, strain doa4, stronger effect = lower value 0.902 | locus YDR137W, strain rgp1, stronger effect = lower value 0.865 | locus YDR159W, strain sac3, stronger effect = lower value 0.979 | locus YDR195W, strain ref2 1.13 | locus YDR297W, strain sur2, stronger effect = lower value 0.964 | locus YDR334W, strain swr1, stronger effect = lower value 0.947 | locus YDR335W, strain msn5, stronger effect = lower value 0.989 | locus YDR392W, strain spt3, stronger effect = lower value 0.972 | locus YEL003W, strain gim4, stronger effect = lower value 0.972 | locus YEL037C, strain rad23, stronger effect = lower value 0.984 | locus YEL061C, strain CIN8 (second series), stronger effect = lower value 0.983 | locus YER015W, strain faa2, stronger effect = lower value 0.972 | locus YER016W, strain bim1, stronger effect = lower value 0.994 | locus YER111C, strain swi4, stronger effect = lower value 0.991 | locus YER155C, strain BEM2 (second series), stronger effect = lower value 0.977 | locus YFR010W, strain ubp6, stronger effect = lower value 0.937 | locus YGL167C, strain pmr1, stronger effect = lower value 0.984 | locus YGL173C, strain kem1, stronger effect = lower value 0.953 | locus YGL227W, strain vid30, stronger effect = lower value 0.986 | locus YGL240W, strain doc1, stronger effect = lower value 0.941 | locus YGL253W, strain hxk2, stronger effect = lower value 0.982 | locus YHR013C, strain ard1, stronger effect = lower value 0.956 | locus YHR027C, strain rpn1, stronger effect = lower value 0.962 | locus YHR030C, strain SLT2, stronger effect = lower value 0.969 | locus YHR079C, strain IRE1, stronger effect = lower value 0.976 | locus YHR142W, strain chs7, stronger effect = lower value 0.986 | locus YJL092W, strain hpr5, stronger effect = lower value 0.999 | locus YJL095W, strain BCK1 (second series), stronger effect = lower value 0.975 | locus YJL095W, strain BCK1, stronger effect = lower value 0.987 | locus YJL115W, strain asf1, stronger effect = lower value 0.961 | locus YJL129C, strain trk1, stronger effect = lower value 1.03 | locus YJL154C, strain vps35, stronger effect = lower value 0.982 | locus YJL164C, strain tpk1, stronger effect = lower value 0.986 | locus YJL166W, strain qcr8, stronger effect = lower value 0.977 | locus YJL187C, strain SWE1, stronger effect = lower value 0.988 | locus YJR066W, strain TOR1, stronger effect = lower value 0.923 | locus YKL160W, strain elf1, stronger effect = lower value 0.985 | locus YKR026C, strain gcn3, stronger effect = lower value 0.996 | locus YKR091W, strain srl3, stronger effect = lower value 0.987 | locus YLL001W, strain dnm1, stronger effect = lower value 0.987 | locus YLL026W, stronger effect = lower value 0.974 | locus YLL041C, strain sdh2, stronger effect = lower value 0.978 | locus YLR027C, strain aat2, stronger effect = lower value 0.985 | locus YLR113W, strain HOG1, stronger effect = lower value 1.03 | locus YLR221C, strain rsa3, stronger effect = lower value 0.988 | locus YLR258W, strain gsy2, stronger effect = lower value 0.984 | locus YLR262C, strain YPT6 (second series), stronger effect = lower value 0.933 | locus YLR320W, strain mms22, stronger effect = lower value 0.966 | locus YLR342W, strain FKS1, stronger effect = lower value 0.988 | locus YLR357W, strain rsc2, stronger effect = lower value 0.92 | locus YLR370C, strain arc18, stronger effect = lower value 0.986 | locus YLR384C, strain iki3, stronger effect = lower value 0.978 | locus YML120C, strain ndi1, stronger effect = lower value 0.998 | locus YMR058W, strain fet3, stronger effect = lower value 0.968 | locus YMR125W, strain sto1, stronger effect = lower value 1 | locus YMR129W, stronger effect = lower value 0.981 | locus YMR205C, strain PFK2, stronger effect = lower value 0.904 | locus YMR231W, strain pep5, stronger effect = lower value 0.989 | locus YNL071W, strain lat1, stronger effect = lower value 0.985 | locus YNL183C, strain NPR1, stronger effect = lower value 0.942 | locus YNL209W, strain ssb2, stronger effect = lower value 0.971 | locus YNL248C, strain rpa49, stronger effect = lower value 0.998 | locus YNL322C, strain KRE1 (second series), stronger effect = lower value 0.983 | locus YNR049C, strain mso1, stronger effect = lower value 0.983 | locus YOR001W, strain rrp6, stronger effect = lower value 0.97 | locus YOR070C, strain gyp1, stronger effect = lower value 0.983 | locus YOR080W, strain dia2, stronger effect = lower value 0.971 | locus YOR083W, strain WHI5, stronger effect = lower value 0.974 | locus YOR106W, strain vam3, stronger effect = lower value 0.927 | locus YOR231W, strain MKK1, stronger effect = lower value 0.954 | locus YOR265W, strain rbl2, stronger effect = lower value 0.987 | locus YOR270C, strain vph1, stronger effect = lower value 0.868 | locus YOR290C, strain snf2, stronger effect = lower value 0.895 | locus YPL051W, strain arl3, stronger effect = lower value 0.987 | locus YPL078C, strain atp4, stronger effect = lower value 0.986 | locus YPL106C, strain sse1, stronger effect = lower value 0.956 | locus YPL240C, strain hsp82, stronger effect = lower value 0.991 | locus YPL256C, strain CLN2, stronger effect = lower value 0.987
